Test results from the supplement of paper PMC12067093, “Discovery and optimisation of a covalent ligand for TRIM25 and its application to targeted protein ubiquitination” (Chemical Science, 2025).
Targets with the largest changes are over-represented here; the source holds about 21,000 in all.

Compound: Cc1cc(ccc1-c1ccccc1)C(=O)N1CCCN(CC1)C(=O)CCl [compound 10]
Assay: probe-labelled cysteine peptide fold change vs DMSO (competition) (log2 fold change); higher = less target engagement (more negative = stronger competition)
Conditions: THP-1, incubation time: 4 h
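Further: competitive profiling in live THP-1 cells: cysteine peptides tagged with an iodoacetamide desthiobiotin (IA-DTB) probe, intensity after compound treatment relative to DMSO-treated cells.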

UniProt O43396, sequence (O43396 whole entry, looked up): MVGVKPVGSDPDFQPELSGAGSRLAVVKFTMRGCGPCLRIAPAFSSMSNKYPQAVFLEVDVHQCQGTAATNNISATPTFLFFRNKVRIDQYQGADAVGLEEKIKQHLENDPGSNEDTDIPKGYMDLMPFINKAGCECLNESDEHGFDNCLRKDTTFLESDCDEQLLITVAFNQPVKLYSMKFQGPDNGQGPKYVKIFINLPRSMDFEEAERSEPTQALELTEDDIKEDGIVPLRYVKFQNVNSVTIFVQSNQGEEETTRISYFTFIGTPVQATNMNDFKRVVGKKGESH
UniProt Q70CQ2, sequence (Q70CQ2 whole entry, looked up): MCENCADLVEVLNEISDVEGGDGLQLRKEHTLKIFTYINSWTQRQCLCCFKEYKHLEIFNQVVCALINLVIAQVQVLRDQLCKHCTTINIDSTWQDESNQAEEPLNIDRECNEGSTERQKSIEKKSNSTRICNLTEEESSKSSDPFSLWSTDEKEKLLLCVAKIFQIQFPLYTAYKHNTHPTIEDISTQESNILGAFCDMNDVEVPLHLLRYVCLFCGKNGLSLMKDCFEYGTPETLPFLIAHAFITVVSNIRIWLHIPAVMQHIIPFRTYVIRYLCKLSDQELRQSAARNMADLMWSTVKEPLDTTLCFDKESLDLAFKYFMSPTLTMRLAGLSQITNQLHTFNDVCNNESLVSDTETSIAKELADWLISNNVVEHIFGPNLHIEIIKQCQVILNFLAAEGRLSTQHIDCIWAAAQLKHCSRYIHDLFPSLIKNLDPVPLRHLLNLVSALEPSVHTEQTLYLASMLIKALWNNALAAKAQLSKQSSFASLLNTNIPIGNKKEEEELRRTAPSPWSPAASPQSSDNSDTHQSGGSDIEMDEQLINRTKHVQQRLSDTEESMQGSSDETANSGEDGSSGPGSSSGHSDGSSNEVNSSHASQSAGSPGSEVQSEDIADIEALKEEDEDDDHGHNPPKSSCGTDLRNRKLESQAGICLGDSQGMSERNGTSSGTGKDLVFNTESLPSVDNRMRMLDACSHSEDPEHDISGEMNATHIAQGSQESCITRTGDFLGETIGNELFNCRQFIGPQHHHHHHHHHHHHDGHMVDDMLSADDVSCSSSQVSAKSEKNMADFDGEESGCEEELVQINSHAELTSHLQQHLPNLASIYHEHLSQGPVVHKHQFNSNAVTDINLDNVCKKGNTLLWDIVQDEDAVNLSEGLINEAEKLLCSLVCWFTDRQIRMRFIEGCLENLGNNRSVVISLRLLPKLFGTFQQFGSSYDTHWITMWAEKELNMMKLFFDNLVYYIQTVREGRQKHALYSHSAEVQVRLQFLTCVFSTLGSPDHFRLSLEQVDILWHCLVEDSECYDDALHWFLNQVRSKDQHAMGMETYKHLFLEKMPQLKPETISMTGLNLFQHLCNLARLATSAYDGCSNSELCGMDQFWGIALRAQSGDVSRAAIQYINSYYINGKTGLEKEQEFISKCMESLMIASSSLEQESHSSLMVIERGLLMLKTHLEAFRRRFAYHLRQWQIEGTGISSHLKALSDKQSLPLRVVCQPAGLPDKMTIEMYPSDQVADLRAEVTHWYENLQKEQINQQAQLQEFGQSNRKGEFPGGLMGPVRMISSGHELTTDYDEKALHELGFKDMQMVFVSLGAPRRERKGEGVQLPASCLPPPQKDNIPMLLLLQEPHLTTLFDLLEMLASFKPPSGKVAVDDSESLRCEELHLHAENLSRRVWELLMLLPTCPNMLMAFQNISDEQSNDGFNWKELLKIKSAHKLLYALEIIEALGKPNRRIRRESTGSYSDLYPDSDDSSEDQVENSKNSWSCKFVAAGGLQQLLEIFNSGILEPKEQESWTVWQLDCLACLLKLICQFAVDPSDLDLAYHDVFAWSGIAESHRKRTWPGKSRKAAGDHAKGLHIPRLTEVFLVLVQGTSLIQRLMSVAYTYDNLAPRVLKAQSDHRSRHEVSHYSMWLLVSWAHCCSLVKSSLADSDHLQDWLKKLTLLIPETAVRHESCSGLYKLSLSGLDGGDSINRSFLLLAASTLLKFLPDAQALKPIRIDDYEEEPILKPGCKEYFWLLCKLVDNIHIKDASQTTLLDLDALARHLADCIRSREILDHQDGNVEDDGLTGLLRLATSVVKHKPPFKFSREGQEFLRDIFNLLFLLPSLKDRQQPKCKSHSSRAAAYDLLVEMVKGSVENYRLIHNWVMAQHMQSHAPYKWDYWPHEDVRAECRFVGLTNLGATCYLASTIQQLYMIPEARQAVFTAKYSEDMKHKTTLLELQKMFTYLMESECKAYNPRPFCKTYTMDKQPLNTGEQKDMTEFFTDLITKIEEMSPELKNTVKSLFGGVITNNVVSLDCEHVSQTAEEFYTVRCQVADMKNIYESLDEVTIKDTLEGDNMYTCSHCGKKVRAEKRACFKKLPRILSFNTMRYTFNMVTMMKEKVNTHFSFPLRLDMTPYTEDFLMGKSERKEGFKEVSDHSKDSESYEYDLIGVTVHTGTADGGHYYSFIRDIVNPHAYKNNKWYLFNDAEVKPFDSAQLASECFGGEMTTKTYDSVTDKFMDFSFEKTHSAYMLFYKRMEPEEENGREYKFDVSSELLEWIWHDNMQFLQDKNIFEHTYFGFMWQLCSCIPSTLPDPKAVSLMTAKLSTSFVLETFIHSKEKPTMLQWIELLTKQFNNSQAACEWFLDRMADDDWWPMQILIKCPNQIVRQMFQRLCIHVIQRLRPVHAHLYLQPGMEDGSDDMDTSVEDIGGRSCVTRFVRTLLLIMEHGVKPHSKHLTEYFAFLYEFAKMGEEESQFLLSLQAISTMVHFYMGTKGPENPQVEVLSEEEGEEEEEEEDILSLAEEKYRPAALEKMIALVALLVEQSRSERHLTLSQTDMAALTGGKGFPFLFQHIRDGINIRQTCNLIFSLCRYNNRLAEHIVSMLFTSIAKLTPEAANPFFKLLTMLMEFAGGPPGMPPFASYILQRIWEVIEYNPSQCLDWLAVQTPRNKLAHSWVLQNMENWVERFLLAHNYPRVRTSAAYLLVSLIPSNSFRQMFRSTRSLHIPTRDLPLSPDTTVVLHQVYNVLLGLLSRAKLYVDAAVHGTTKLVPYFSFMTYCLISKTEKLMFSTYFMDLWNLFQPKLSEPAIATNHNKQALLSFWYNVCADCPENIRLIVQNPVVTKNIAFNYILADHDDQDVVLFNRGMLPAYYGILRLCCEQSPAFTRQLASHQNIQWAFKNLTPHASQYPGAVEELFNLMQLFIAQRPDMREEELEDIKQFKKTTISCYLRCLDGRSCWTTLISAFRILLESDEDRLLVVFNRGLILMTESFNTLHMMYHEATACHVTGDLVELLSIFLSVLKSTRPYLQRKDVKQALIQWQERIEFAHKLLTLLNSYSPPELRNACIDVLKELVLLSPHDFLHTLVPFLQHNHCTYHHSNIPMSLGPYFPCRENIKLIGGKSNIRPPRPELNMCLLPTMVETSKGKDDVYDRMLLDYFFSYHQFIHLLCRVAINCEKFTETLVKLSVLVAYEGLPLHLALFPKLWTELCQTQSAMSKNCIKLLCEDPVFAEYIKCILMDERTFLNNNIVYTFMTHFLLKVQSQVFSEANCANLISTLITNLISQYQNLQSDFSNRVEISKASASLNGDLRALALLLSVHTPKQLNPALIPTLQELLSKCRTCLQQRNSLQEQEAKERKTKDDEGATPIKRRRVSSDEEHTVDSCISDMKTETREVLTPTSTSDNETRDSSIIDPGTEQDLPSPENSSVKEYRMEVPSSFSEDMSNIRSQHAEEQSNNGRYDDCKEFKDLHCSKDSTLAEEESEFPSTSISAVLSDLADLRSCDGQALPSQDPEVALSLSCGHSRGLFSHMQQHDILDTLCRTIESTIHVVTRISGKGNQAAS
UniProt Q9NPG3, sequence (Q9NPG3 whole entry, looked up): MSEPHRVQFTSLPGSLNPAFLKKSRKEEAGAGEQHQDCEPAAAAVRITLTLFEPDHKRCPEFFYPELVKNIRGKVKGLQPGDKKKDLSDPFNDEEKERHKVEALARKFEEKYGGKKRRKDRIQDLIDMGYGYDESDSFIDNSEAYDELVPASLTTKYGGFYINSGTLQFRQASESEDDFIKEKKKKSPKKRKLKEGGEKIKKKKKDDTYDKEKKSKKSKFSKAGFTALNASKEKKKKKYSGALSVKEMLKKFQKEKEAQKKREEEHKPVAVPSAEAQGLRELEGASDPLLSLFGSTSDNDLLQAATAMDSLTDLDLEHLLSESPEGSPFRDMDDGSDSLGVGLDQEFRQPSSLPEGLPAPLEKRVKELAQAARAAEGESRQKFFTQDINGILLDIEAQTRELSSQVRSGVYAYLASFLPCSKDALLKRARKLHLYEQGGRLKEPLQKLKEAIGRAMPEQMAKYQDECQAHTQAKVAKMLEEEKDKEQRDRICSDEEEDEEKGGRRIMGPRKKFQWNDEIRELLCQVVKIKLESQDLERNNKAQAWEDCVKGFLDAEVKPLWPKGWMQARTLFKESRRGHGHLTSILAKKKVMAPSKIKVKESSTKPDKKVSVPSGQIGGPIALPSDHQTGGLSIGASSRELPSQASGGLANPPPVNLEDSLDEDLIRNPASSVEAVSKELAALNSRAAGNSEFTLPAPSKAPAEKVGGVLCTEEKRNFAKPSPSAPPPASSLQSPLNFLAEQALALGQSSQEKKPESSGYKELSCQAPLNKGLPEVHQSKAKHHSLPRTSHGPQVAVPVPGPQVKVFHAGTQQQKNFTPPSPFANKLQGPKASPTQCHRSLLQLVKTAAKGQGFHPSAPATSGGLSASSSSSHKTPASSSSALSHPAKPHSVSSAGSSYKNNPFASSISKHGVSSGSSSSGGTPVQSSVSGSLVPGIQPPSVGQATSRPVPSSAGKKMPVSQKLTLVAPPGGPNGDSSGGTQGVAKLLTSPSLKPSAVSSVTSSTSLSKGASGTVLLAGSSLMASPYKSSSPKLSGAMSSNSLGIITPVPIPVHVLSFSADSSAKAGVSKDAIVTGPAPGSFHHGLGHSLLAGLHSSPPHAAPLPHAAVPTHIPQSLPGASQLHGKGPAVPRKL
UniProt O75865, sequence (O75865 whole entry): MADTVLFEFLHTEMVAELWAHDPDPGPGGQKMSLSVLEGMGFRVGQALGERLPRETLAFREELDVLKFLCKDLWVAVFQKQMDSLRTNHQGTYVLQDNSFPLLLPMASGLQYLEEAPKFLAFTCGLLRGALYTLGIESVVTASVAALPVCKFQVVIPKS

Target	probe-labelled cysteine peptide fold change (10 µM)	probe-labelled cysteine peptide fold change (50 µM)
UBAP1_Q9NZ09_243_ATLDFKPLHKPNGFITLPQLGNCEK (UniProt Q9NZ09)	-0.239	-1.36
VCPIP1_Q96JH7_207+219_SQECLIPVHVDGDGHCLVHAVSR (UniProt Q96JH7)	-1.2	-1.48
TRMT11_Q7Z4G4_161_KPQHVFSVLEDYGLDPNCIPENPHNIYFGR (UniProt Q7Z4G4)	-0.0115	-0.0241
TXNL1_O43396_149_AGCECLNESDEHGFDNCLRK (UniProt O43396)	-0.189	-0.0731
UHRF1BP1L_A0JNW5_398_NGWANELLHEFECNVEMLK (UniProt A0JNW5)	-0.0203	-0.158
VARS2_Q5ST30_549_QLWWGHQIPAYLVVEDHAQGEEDCWVVGR (UniProt Q5ST30)	0.149	0.141
USP48_Q86UV5_652+658_KEEEELNFNEDILCPHGELCISENERR (UniProt Q86UV5)	-0.493	-1.42
USP34_Q70CQ2_3118_SNIRPPRPELNMCLLPTMVETSK (UniProt Q70CQ2)	0.146	-0.174
USP8_P40818_809_NCYQDDINR (UniProt P40818)	-0.199	-1.27
USP19_O94966_1169_EEQLPSYDLYAVINHYGGMIGGHYTACAR (UniProt O94966)	-0.00515	0.0872
VPS41_P49754_638_DSTHCPLEK (UniProt P49754)	-0.172	-0.152
TRIM28_Q13263_221+229_HEPLVLFCESCDTLTCR (UniProt Q13263)	-0.0841	-0.368
TRAPPC6A_O75865_124_FLAFTCGLLR (UniProt O75865)	0.203	0.608
UBR2_Q8IWV8_1360_ILSDEDKPLFGPLPCR (UniProt Q8IWV8)	-0.203	-0.412
TRAPPC9_Q96Q05_317_NCLSPEDIIDK (UniProt Q96Q05)	0.12	0.213
USP16_Q9Y5T5_24_TVPIDDSSETLEPVCR (UniProt Q9Y5T5)	-0.224	-0.204
VCPIP1_Q96JH7_517_NYSFPLNNLVCSYDSVK (UniProt Q96JH7)	0.0884	0.1

Target	probe-labelled cysteine peptide fold change (10 µM)	probe-labelled cysteine peptide fold change (50 µM)
UBR4_Q5T4S7_4890_KQQGYSTVSHFNIVHYDCHLAAVR (UniProt Q5T4S7)	0.0563	-0.151
UBA6_A0AVT1_156_YQCVVLTEMK	0.126	0.104
UROS_P10746_143_ESSALPLLFPCGNLKR (UniProt P10746)	-0.128	-0.405
VCPIP1_Q96JH7_469+472_CLLCGALSELHVPPEWLAPGGK (UniProt Q96JH7)	-0.12	0.233
UBN1_Q9NPG3_765_ELSCQAPLNK (UniProt Q9NPG3)	-0.169	-0.168
USP9X_Q93008_1061_AICLDHAK (UniProt Q93008)	0.267	0.565
USP3_Q9Y6I4_98_CDDFVVNDTK (UniProt Q9Y6I4)	-0.0308	-0.0909
TRIM33_Q9UPN9_276_KKEDVSESVGASGQRPVFCPVHK (UniProt Q9UPN9)	-0.0301	-0.148
USP48_Q86UV5_145_DYEPQTICEHLQYLFALLQNSNRR (UniProt Q86UV5)	0.119	0.166
TXNIP_Q9H3M7_170_VSCMFIPDGR (UniProt Q9H3M7)	0.0303	-1.26
UBA7_P41226_68_NLVLMGVGSLTLHDPHPTCWSDLAAQFLLSEQDLER (UniProt P41226)	0.0506	0.33
TRMT2A_Q8IZ69_463_VIGVELCPEAVEDAR (UniProt Q8IZ69)	-0.181	-1.16
UBA1_P22314_711_SLVLQRPQTWADCVTWACHHWHTQYSNNIR (UniProt P22314)	-0.12	0.238
USP10_Q14694_456_VQRPCTSTPMIDSFVR (UniProt Q14694)	-0.0395	-0.00663
USP22_Q9UPT9_171_KITSNCTIGLR (UniProt Q9UPT9)	-0.315	-0.757
USP13_Q92995_231_ENLWLNLTDGSVLCGK (UniProt Q92995)	0.0774	0.113
TUBG1_P23258_138_IHEDIFDIIDREADGSDSLEGFVLCHSIAGGTGSGLGSYLLER<|>TUBG2_Q9NRH3_138_IHEDIFDIIDREADGSDSLEGFVLCHSIAGGTGSGLGSYLLER (UniProt Q9NRH3+P23258)	0.194	-0.0593
